# Only some compounds are listed: those with a hit (about 21% of all), similar ones and a draw of the others.
# Pf growth 48h: P. falciparum growth inhibition at 48 hours (one generation) | P. falciparum luciferase growth in erythrocytes, 48 h | Potency, µM (doses to about 28.7 µM), actives largely listed as inhibitors | 310,000 compounds, 5.9% hits; active = well fitted inhibition curve with a large enough effect; inconclusive = small, poorly fitted or top-dose-only effect, or another doubt; inactive = no such curve, though single readings can be large or run the other way
#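 Here the parasites carry a stable luciferase gene and grow inside erythrocytes in Albumax-based RPMI medium with compound for one erythrocytic cycle. Activity is scored as loss of luminescent signal.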
# Shiga inhibitor: inhibitors of Shiga toxin in Vero cells. 290,000 compounds, 9.2% hits. Vero cells, Shiga toxin protein synthesis inhibition reporter. inhibition, % at 38.7 µM; in the data active = inhibition mostly above about 28%, no sharp cut-off; inactive = mostly below about 43%
# NS1 function inh: blocks influenza NS1 protein function; Potency, µM (series often up to 46.1 µM); 270,000 compounds, 0.4% hits; AID 2326; note: actives are rising curves; nearly all actives have a fitted effect of over 50% in size
#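 S. cerevisiae expressing influenza A NS1, grown in glucose, washed, then diluted 1:100 into pH 6.0 -URA galactose medium with 23 nl compound. Growth recovery read as OD600; NS1-free strain serves as control.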
# Pf growth 96h: P. falciparum growth inhibition at 96 hour, primary screen for plastid delayed-death inhibitors. P. falciparum luciferase reporter growth, 96 h. AID 504834. 320,000 compounds, 6.9% hits. Potency, µM (highest dose often 28.7 µM), actives largely listed as inhibitors; active = well fitted inhibition curve with a large enough effect; inconclusive = small, poorly fitted or top-dose-only effect, or another doubt; inactive = no such curve, though single readings can be large or run the other way
#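 Readout is luminescence from an integrated firefly luciferase in P. falciparum. Red cells, 2% hematocrit and 0.05% parasitemia final, were cultured with compound through two parasite generations (96 hours) at 37 C, 5% CO2.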
# Cycloheximide cs: affects cycloheximide protein synthesis inhibition readout, counter-screen | cell reporter, cycloheximide protein synthesis inhibition counterscreen | max response, % | 300,000 compounds, 12% hits | AID 2314; in the data active = max response mostly above about 13%, no sharp cut-off; inactive = mostly below about 14%; note: read at 38.3 µM for the half of the compounds with a filed dose
# SARS PLpro yeast: blocks SARS-CoV papain-like protease in a yeast assay; 330,000 compounds, 0.19% hits; Potency, µM (doses to about 32.9 µM), actives largely listed as activators; S. cerevisiae expressing SARS-CoV PLpro, growth rescue; AID 485353; note: nearly all actives have a fitted effect of over 55% in size
# Hits are given with their value; 0 = inactive; ? = inconclusive; - = no result given; [ ] = another dose, or the depositor's remark. Unless noted, calls come from the whole dose curve.
SMILES,Pf growth 48h,Shiga inhibitor,NS1 function inh,Pf growth 96h,Cycloheximide cs,SARS PLpro yeast
O=C(Nc1cc(S(=O)(=O)N2CCCCC2)ccc1N1CCCCC1)c1ccncc1,9.3µM,0,0,8.3µM,0,0
CC(C)Cc1nn2c(=O)cc(CSCC(=O)Nc3ccccc3F)nc2s1,0,0,0,0,0,0
N/C(=N\OC(=O)c1ccco1)c1ccccn1,0,95,0,?,44,0
Cc1csc(NC(=O)C2CCCN(S(=O)(=O)c3ccc(Br)s3)C2)n1 (stereo not drawn),-,0,0,?,0,0
O=C(NNS(=O)(=O)c1ccc(F)cc1)c1ccccc1F,0,0,0,?,0,0
CC(C)(C)n1cnc2cc(NC(=O)c3ccccc3)ccc21,0,92.6,0,0,33.8,0
O=C(Cc1ccccc1)N/N=C/c1ccc(S(=O)(=O)O)o1,0,0,0,0,0,0
CCOC(=O)C1CCCN(C(=O)CSc2nccn2C)C1 (stereo not drawn),0,0,0,0,0,0
CCOc1ccc(NC(=O)CN(c2ccc(OC)cc2)S(=O)(=O)c2cccs2)cc1,0,-,-,0,-,0
CC(C)c1nc2sc3c(=O)n(N)cnc3c2c2c1COC(C)(C)C2,0,0,0,0,0,0
O=C(CCSc1ccc(Cl)cc1)NCc1ccccn1,0,0,0,0,12.6,0
COc1ccc(Cl)cc1C(=O)NNC(=O)c1cccc([N+](=O)[O-])c1,0,0,0,0,0,0
COCCn1c(SCC(=O)Nc2ccccc2)nc2c1c(=O)[nH]c(=O)n2C,0,0,?,0,0,0
CSc1nn(-c2ccc(C(=O)OCC(=O)NC(=O)NC(C)C)cc2)c(=S)s1,0,0,0,0,27,0
Cc1cccc(-c2ocnc2C(=O)Nc2ccccc2NC(=O)c2ccccn2)c1,?,0,0,?,0,0
CCN(C(=O)c1cc2c(=O)n3ccccc3nc2s1)C1CCCCC1,?,44,0,0,0,0
CSCc1ccc(C(=O)NCc2ccccc2)cc1,0,0,0,0,31.0,0
Cc1nn(CC#N)c(=O)n1-c1ccccc1,0,0,0,-,0,0
Cn1nnnc1Sc1ncnc2scc(-c3ccsc3)c12,-,-,-,-,-,0
CSCCC(NC(=O)c1ccccc1Br)C(=O)N1CCCCCCC1 (stereo not drawn),?,-,-,0,-,0
NNC(=S)NC1CCCCCCCCCCC1,?,0,0,10.4µM,0,0
Cc1nn2c([nH]c(=O)c3ccccc32)c1C=O,?,0,0,12µM,0,0
Cc1ccc(-c2cccc(C(=O)NCc3ccccc3)n2)c2ccccc12,?,0,0,13µM,0,0
Cc1csc(NC(=O)c2cc[n+]([O-])cc2)n1,0,0,0,0,0,0
COC(=O)c1ccc(CNC(=O)COC(=O)c2ccc(N(C)C)cc2)cc1,0,0,0,0,0,0
SMILES,Pf growth 48h,Shiga inhibitor,NS1 function inh,Pf growth 96h,Cycloheximide cs,SARS PLpro yeast
O=C(NCCC1CCCCN1S(=O)(=O)c1ccc(Cl)cc1)C(=O)NCCN1CCOCC1 (stereo not drawn),?,-,-,0,-,0
Fc1ccc(-c2nnc(-c3ccc(Cl)cc3Cl)o2)cc1,0,43,0,0,22,0
Cc1ccc(S(=O)(=O)NCC(C)NC(=O)CN2CCOCC2)cc1 (stereo not drawn),0,0,0,0,0,0
Cc1ccc(OCC(O)Cn2c(=N)n(CCN3CCCCC3)c3ccccc32)cc1 (stereo not drawn),3.7µM,0,0,0[5.75 µM],0,0
Cc1ccccc1NC(=O)Cc1nc(CSc2nnc(C3CCCCC3)n2N)cs1,13µM,0,0,7.4µM,0,0
Cc1nn(C)cc1S(=O)(=O)N1CCN(c2ccccc2F)CC1,0,0,0,0,0,0
Cc1ccc(C)c(NC(=O)CN(C)C(=O)/C=C/c2ccco2)c1,0,0,-,0,0,0
CC(C(=O)NC1CCCCC1)N(Cc1ccc(F)cc1)C(=O)c1snc(C(N)=O)c1N (stereo not drawn),?,0,0,0,0,0
CCCNC(=O)CS(=O)Cc1nc(-c2ccc(OC)cc2)oc1C (stereo not drawn),-,0,0,15µM,0,0
COC(=O)[C@@H]1C(O)[C@@H](C(=O)OC)[C@H](C)N(C)[C@@H]1C (stereo partly drawn),-,-,0,-,-,-

# Screening data as filed in PubChem BioAssay.
